Source: PubChem BioAssay AID2620 (National Center for Advancing Translational Sciences (NCATS), 2010)
Records with an inconclusive call do not appear. Calls of active or inactive are those of the source. Calls come from the whole dose curve; as a rule, active = well fitted curve in the direction sought with a large enough effect; inconclusive = small, poorly fitted or top-dose-only effect, or another doubt; inactive = no such curve, though single readings can be large or run the other way.

Biological target: Pyruvate kinase PKM (Homo sapiens) (UniProt P14618)
Assay: Secondary LDH Assay for Activators of Human Pyruvate Kinase M1 Isoform: for Probe SAR; note: % of control where 0% means no effect
Conditions: purified hPK-M1, LDH-coupled NADH fluorescence kinetic; series mostly up to 58.2 µM; activity change, negative = inhibition: at the top concentration
Description: NIH Chemical Genomics Center [NCGC]
Matthew G. Vander Heiden, M.D., Ph.D. [Harvard Medical School, 77 Avenue Louis Pasteur, Boston, MA 02115]
Human pyruvate kinase […] (hPK-M1)enzyme was supplied as a highly purified (>95% pure) preparation from Harvard Medical School and a secondary assay was used to evaluate compounds. This assay couples the formation of pyruvate from […] using lactate dehydrogenase (LDH) and NADH. The depletion of NADH is followed in a fluorescent-based kinetic assay that follows the formation of pyruvate to lactate, as catalyzed LDH. Pyruvate kinase substrates, PEP and ADP, were present in the assay at 0.1 mM and 4 mM respectively. In this kinetic assay initial rates were determined by following the fluorescence of NADH depletion.
NCGC Assay Protocol Summary:
Three uL of substrate mix (final concentration, 50 mM Tris-Cl pH 8.0, 200 mM KCl, 15 mM MgCl2, 0.1 mM PEP, 4.0 mM ADP, and 0.2 mM NADH) was dispensed into black-solid 1536 well plates. 23 nL of compounds were delivered by a pin tool and 1 uL of enzyme mix (final concentrations, 10 nM hPK-M1 and 1 uM of LDH) was added. Plates were immediately placed in ViewLux (Perkin Elmer) and NADH fluorescence was determined at 30 second exposure intervals for between 3 and 6 minutes. Data were normalized to the uninhibited controls.

Chain of Pyruvate kinase PKM (Homo sapiens) (P14618 whole entry, looked up, canonical isoform): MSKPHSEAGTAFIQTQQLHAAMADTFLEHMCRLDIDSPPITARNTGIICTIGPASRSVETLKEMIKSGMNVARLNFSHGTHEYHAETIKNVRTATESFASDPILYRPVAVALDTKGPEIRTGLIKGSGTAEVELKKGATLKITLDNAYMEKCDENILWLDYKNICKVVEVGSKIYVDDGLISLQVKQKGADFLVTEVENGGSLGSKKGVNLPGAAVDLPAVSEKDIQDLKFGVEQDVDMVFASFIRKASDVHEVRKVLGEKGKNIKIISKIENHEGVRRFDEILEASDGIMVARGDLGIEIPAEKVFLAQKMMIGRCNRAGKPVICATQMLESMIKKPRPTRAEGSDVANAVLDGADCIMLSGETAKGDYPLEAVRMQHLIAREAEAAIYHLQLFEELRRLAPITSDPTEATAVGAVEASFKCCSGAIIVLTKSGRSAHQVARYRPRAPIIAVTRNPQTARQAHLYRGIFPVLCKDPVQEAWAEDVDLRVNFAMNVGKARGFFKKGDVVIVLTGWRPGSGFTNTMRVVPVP

Activity change, negative = inhibition, inactive:
Nc1cc(S(=O)(=O)N2CCN(S(=O)(=O)c3ccc4c(c3)OCCO4)CC2)ccn1 -1.52%
Cc1cccc(OC2=NS(=O)(=O)c3ccccc32)c1 2.57%
Cc1ccc(NC(=O)c2ccc3c(c2)CCC(=O)N3)cc1C 4.99%
Cc1ccc(NS(=O)(=O)c2cc3c(cc2Cl)CCC(=O)N3)cc1Cl 4.63%
O=C1CCc2cc(S(=O)(=O)Nc3ccc4ccccc4c3)ccc2N1 7.62%
O=C1c2ccccc2C(=O)N1Cc1ccccc1 -1.98%
O=C1CCc2cc(Cl)c(S(=O)(=O)Nc3ccc(Cl)c(Cl)c3)cc2N1 2.94%
O=C1CCc2cc(S(=O)(=O)Nc3ccc(F)c(Cl)c3)ccc2N1 2.16%
O=C1CCc2cc(S(=O)(=O)Nc3ccc(Cl)c(Cl)c3)ccc2N1 18.2%
Cc1ccc(NS(=O)(=O)c2cc3c(cc2-c2ccccc2)NC(=O)CO3)cc1C -1.77%
Cc1ccc(NS(=O)(=O)c2ccc3c(c2)CCC(=O)N3)cc1Cl 8.26%
O=C1c2ccccc2C(=O)N1c1cccc2ccncc12 -5.12%
O=C1c2ccccc2C(=O)N1c1ccccc1O 2.14%
Cc1ccc(NS(=O)(=O)c2cc3c(cc2Cl)NC(=O)C3)cc1C -4.8%
O=C1CCc2cc(S(=O)(=O)Nc3ccc4c(c3)OCCO4)ccc2N1 4.89%
O=C1CCc2cc(S(=O)(=O)Nc3ccc(Cl)cc3)ccc2N1 -4.92%
O=S1(=O)N=C(Oc2ccccc2Cl)c2ccccc21 5.42%
COc1ccccc1OC1=NS(=O)(=O)c2ccccc21 1.77%
Cc1ccc(N[S+](=O)([O-])c2cc3c(cc2CCc2ccccc2)NC(=O)CO3)cc1C 3.8%
Nc1cccc(S(=O)(=O)N2CCCN(S(=O)(=O)c3ccc4c(c3)OCCO4)CC2)c1 2.23%
O=C1CCc2cc(S(=O)(=O)Nc3ccc4ncccc4c3)ccc2N1 -3.94%
O=C1CCc2cc(S(=O)(=O)Nc3cccc(C(F)(F)F)c3)ccc2N1 19.6%
CN=c1nc(-c2ccccc2)n(-c2ccccc2)s1 7.26%
Cc1cc(NS(=O)(=O)c2ccc3c(c2)CCC(=O)N3)ccc1Cl -2.64%
Cc1ccc(NS(=O)(=O)c2ccc3c(c2)CC(=O)N3)cc1C 2.06%
Cn1c2cc(S(C)=O)sc2c2cnn(Cc3cccc(O)c3)c(=O)c21 (stereo not given) 10.1%
O=C1c2ccccc2C(=O)N1c1ccncc1 10.2%
COc1cccc(Cn2ncc3c4sc(S(C)=O)cc4n(C)c3c2=O)c1 (stereo not given) -3.35%
O=C1CCc2cc([S+](=O)([O-])NC3CCOCC3)ccc2N1 -2.1%
O=C1CCc2cc(S(=O)(=O)Nc3ccccc3-c3ccccc3)ccc2N1 6.2%
Cc1ccc(NS(=O)(=O)c2ccc3c(c2)CCC(C)(C)O3)cc1C 1.91%
CN(C)c1cccc(S(=O)(=O)N2CCCN(S(=O)(=O)c3ccc4c(c3)OCCO4)CC2)c1 8.35%
Cc1ccc2nc(-c3ccc(C)o3)c(NC3CCCC3)n2c1 -5.73%
Cc1cc(NS(=O)(=O)c2ccc3c(c2)CCC(=O)N3)ccc1F 4.47%
O=C1CCc2cc(S(=O)(=O)Nc3ccncc3)ccc2N1 8.5%
O=C1c2ccccc2C(=O)N1c1cccnc1 0.813%
COc1ccc(NS(=O)(=O)c2ccc3c(c2)CCC(=O)N3)cc1 0.0385%
O=C1CCc2cc(S(=O)(=O)Nc3ccccn3)ccc2N1 -5.19%
O=C1NS(=O)(=O)c2ccccc21 -0.749%

outcome, inactive:
Cc1cc2c(s1)c1cnn(Cc3ccccc3F)c(=O)c1n2C
